From PubChem BioAssay (NCATS)
Several values for one entry are separate records, joined by “and”; a condition that tells them apart may be missing. Equal values may be shown once. Inconclusive results are not listed. A call without a number means that no potency is given here. A number with no mark means an inactive call. Activity calls are given as the source filed them. Calls come from the whole dose curve; as a rule, active = well fitted curve in the direction sought with a large enough effect; inconclusive = small, poorly fitted or top-dose-only effect, or another doubt; inactive = no such curve, though single readings can be large; an effect the other way counts as inactive or inconclusive.

What was measured:
[1] = qHTS for Inhibitors of the Aldehyde Dehydrogenase Family (ALDH1A2, ALDH1A3, ALDH2, ALDH3A1) (AID 2061307); note: nearly all actives have a fitted effect of over 50% in size; for potency: test system not described further here
[2] = target: Aldehyde dehydrogenase, mitochondrial (Homo sapiens) (UniProt P05091); assay: qHTS for Inhibitors of the Aldehyde Dehydrogenase Family (ALDH2) Primary screen (AID 2061308); note: nearly all actives have a fitted effect of over 55% in size
[3] = target: Retinaldehyde dehydrogenase 3 (Homo sapiens) (UniProt P47895); assay: qHTS for Inhibitors of the Aldehyde Dehydrogenase Family (ALDH1A3) Confirmatory screens (AID 2061311); note: nearly all actives have a fitted effect of over 60% in size
[4] = target: Retinal dehydrogenase 2 (Homo sapiens) (UniProt O94788); assay: qHTS for Inhibitors of the Aldehyde Dehydrogenase Family (ALDH1A2) Confirmation screens (AID 2061314); note: nearly all actives have a fitted effect of over 65% in size
[5] = target: Retinaldehyde dehydrogenase 3 (Homo sapiens) (UniProt P47895); assay: qHTS for Inhibitors of the Aldehyde Dehydrogenase Family (ALDH1A3) Primary screen (AID 2061315)
[6] = target: Aldehyde dehydrogenase 1A1 (Homo sapiens) (UniProt P00352); assay: qHTS for Inhibitors of the Aldehyde Dehydrogenase Family (ALDH1A1) Confirmatory screens (AID 2061316); note: nearly all actives have a fitted effect of over 65% in size
Potency is the fitted concentration of half-maximal effect.

Row | SMILES | Potency [1] | Potency [2] | Potency [3] | Potency [4] | Potency [5] | Potency [6] | activity change, negative = inhibition [3]
1 | COc1ccc(-n2c(C)c(C(C)=O)c3cc(OC(=O)c4ccccc4OC(C)=O)ccc32)cc1 | inactive |  |  |  |  |  | 
2 | COc1ccc(C2Nc3ccccc3C(=O)N2Cc2ccccc2)cc1COc1ccc(C#N)cc1 (configuration not stated) | 1.01 µM (active) | inactive | 12.6 µM (active) | 0.896 µM (active) | inactive |  | 
3 | COc1ccc(-n2c(C)c(C(C)=O)c3ccccc32)cc1 | 0.4 µM (active) | inactive | 15.8 µM (active) | inactive | inactive |  | 
4 | COc1cccc(-c2nc(-c3ccc(C(=O)O)cc3)no2)c1 | 1.2 µM (active) | inactive | 0.504 µM (active) | inactive |  |  | 
5 | Cc1ccc(S(=O)(=O)Nc2cc(F)ccc2C(=O)Nc2nc(-c3ccccc3)cs2)cc1 | 0.224 µM (active) | inactive | inactive | 5.04 µM (active) | inactive |  | 
6 | COc1cccc(C2c3c(ncn(-c4ccccc4-c4ccccc4)c3=N)Oc3ccc4ccccc4c32)c1 (configuration not stated) | 8.91 µM (active) | inactive | 15.8 µM (active) | 7.98 µM (active) | inactive |  | 
7 | NCC(CNc1nc(Nc2cccc(NC(=O)N3CCCC3)c2)ncc1I)C(=O)c1cccs1 (configuration not stated) | inactive | 20 µM (active) |  |  |  |  | 
8 | COc1ccc(NC(=O)Cn2ncc3ccccc3c2=O)cc1S(=O)(=O)N1CCOCC1 | inactive |  |  |  |  |  | 
9 | CC(=O)Nc1sc2c(c1-c1nc3ccccc3o1)CCN(C(C)C)C2 | 7.08 µM (active) | inactive | 12.6 µM (active) |  |  |  | 
10 | O=C(O)c1ccc(-c2noc(-c3ccccc3F)n2)cc1 | 3.98 µM (active) and 1.2 µM (active) | inactive | 0.565 µM (active) | inactive |  |  | 
11 | COc1ccc(-n2ccc(CNc3cccc(F)c3C#N)n2)cc1 | inactive |  |  |  |  |  | 
12 | Cn1c(=O)n(C)c2cc(N3CCCC3)c(NC(=O)Nc3ccccc3)cc21 | inactive |  |  |  |  |  | 
13 | CC(=O)Nc1ccc(OCc2cn(CC(=O)c3ccc(O)cc3)nn2)cc1 | inactive |  |  |  |  |  | 
14 | Oc1ccc(COC2CCN(Cc3ccccc3)C2)c2cccnc12 (configuration not stated) | inactive | inactive | 12.7 µM (active) | inactive | inactive |  | 
15 | COC(=O)CC(=O)Nc1ccccc1C(=O)O | inactive |  |  |  |  |  | 
16 | N#Cc1ccc(NC(=O)Cn2cnc3ccccc3c2=O)cc1 | inactive |  |  |  |  |  | 
17 | N#Cc1cccc(C#N)c1-c1nc2c3ccccc3c3cc(Cl)ccc3c2[nH]1 | inactive | inactive | 5.65 µM (active) | inactive | 25.1 µM (active) |  | 
18 | Cc1[nH]cnc1C[C@H]1CCc2c(C)c3ccccc3n2C1=O | 8.96 µM (active) | inactive | 3.18 µM (active) | 11.3 µM (active) | inactive |  | 
19 | CC(=O)c1c(C)n(-c2ccccc2)c2ccc(O)cc12 | 0.798 µM (active) |  |  |  |  |  | 
20 | Cc1ccc(CNc2ccc(N3CCN(C)CC3=O)cc2)cc1 | inactive | inactive |  |  |  |  | 
21 | Cc1ccc(CNc2ccc(N3CCCCC3)cc2)cc1 | 11.3 µM (active) | inactive | 20.1 µM (active) | 28.3 µM (active) |  |  | 
22 | O=C(O)c1ccc(-c2noc(-c3cccc(F)c3)n2)cc1 | 1.52 µM (active) | inactive |  |  |  |  | 

Row | SMILES | Potency [1] | Potency [2] | Potency [3] | Potency [4] | Potency [5] | Potency [6] | activity change, negative = inhibition [3]
23 | CCOC(=O)C1CCN(c2ncc(-c3ccc4c(c3)OCCCO4)s2)CC1 | 5.65 µM (active) | inactive | 10.1 µM (active) | 4 µM (active) |  |  | 
24 | c1cc2c(cc1CNc1ccc(N3CCCCC3)cc1)OCO2 | 12.7 µM (active) | inactive | 12.7 µM (active) |  |  |  | 
25 | O=C(O)c1ccc(O)c2ncc(N3CC(N4CCOCC4)C3)cc12 | inactive | inactive | 12.7 µM (active) | 15.9 µM (active) | inactive |  | 
26 | Cc1ccsc1CN(C)c1ncnc2ccc(-c3ccoc3)cc12 | inactive | inactive | 22.5 µM (active) | 11.3 µM (active) | inactive |  | 
27 | CCOC(=O)C1CCN(C(=O)C(C)(C)NC(=O)Nc2ccc(N)cc2)CC1 | inactive | inactive |  |  |  |  | 
28 | Cc1ccc2nc3sc(C(=O)NCCCN(C)C)cc3cc2c1 | 12.1 µM (active) | inactive | 21.5 µM (active) |  |  |  | 
29 | COc1ccc2nc(-c3ccc(F)cc3)sc2c1 | 5.38 µM (active) | inactive |  |  |  |  | 
30 | Cn1c(C(=O)Nc2cccc(Cl)c2)cc2c(=O)n(C)c3ccccc3c21 | inactive |  |  |  |  |  | 
31 | c1cc2c(cc1CNc1ccc(N3CCOCC3)cc1)OCO2 | 11.3 µM (active) | inactive | 6.34 µM (active) |  |  |  | 
32 | Oc1ccccc1C1Nc2cccc3cccc(c23)N1 | inactive | inactive | 12.7 µM (active) |  |  |  | 
33 | CC1(C)CC[C@]2(C(=O)O)CC[C@]3(C)C(=CCC4[C@@]5(C)C[C@@H](O)[C@H](O)[C@@](C)(CO)C5CC[C@]43C)[C@@H]2[C@@H]1O (some centres not stated) | inactive | inactive | 11 µM (active) |  |  |  | 
34 | COc1cccc(C2c3c(ncn(-c4ccccc4)c3=N)Oc3ccc4ccccc4c32)c1 (configuration not stated) | inactive | inactive | 11.3 µM (active) | 12.7 µM (active) | inactive |  | 
35 | Cc1cccc(NC(=O)C2CC(=O)N(c3ccc(S(=O)(=O)N(C)C)cc3)C2)n1 (configuration not stated) | inactive |  |  |  |  |  | 
36 | c1cc(NC2CNC2)nc(-c2cnc3ccccn23)c1 | inactive |  |  |  |  |  | 
37 | O=C(Nc1cccc(C(F)(F)F)c1)c1ccccc1NCc1ccccc1 | inactive |  |  |  |  |  | 
38 | CCCCn1cnc2cc(NCc3ccc(OCC)cc3)ccc21 | 5.04 µM (active) |  |  |  |  |  | 
39 | O=C1C[C@](c2ccc(N3CCOCC3)cc2)(c2ccsc2)NC(=O)C1Sc1ccccc1Cl (some centres not stated) | inactive |  |  |  |  |  | 
40 | CC(=O)NC(C)c1cc(F)c2cccnc2c1O (configuration not stated) | 2.52 µM (active) | inactive | 11.3 µM (active) | 10.1 µM (active) | inactive |  | 
41 | Oc1ccc(COc2cccc3ccccc23)c2cccnc12 | inactive | inactive | 10.1 µM (active) |  |  |  | 
42 | Oc1ccc(CNc2cc(C(F)(F)F)ccn2)c2cccnc12 | 20.1 µM (active) | inactive | 5.65 µM (active) | 7.12 µM (active) |  | 11.3 µM (active) | 
43 | O=C(c1ccco1)N1CCN(c2nc(-c3ccc(Br)cc3)cs2)CC1 | 3.98 µM (active) | inactive | 15.8 µM (active) | inactive | inactive |  | 
44 | O=C1Nc2c(Cl)cccc2/C1=C\c1cc(Cl)c(O)c(Cl)c1 | 1.79 µM (active) | inactive | inactive | 25.2 µM (active) | inactive | 7.12 µM (active) | 

Row | SMILES | Potency [1] | Potency [2] | Potency [3] | Potency [4] | Potency [5] | Potency [6] | activity change, negative = inhibition [3]
45 | COc1ccc(-n2c(C)c(C(C)=O)c3cc(O)ccc32)cc1 | inactive | inactive | inactive | inactive | inactive | inactive | 
46 | N#Cc1nc(Nc2cccc([N+](=O)[O-])c2)nc(NC2CCCC2)n1 | 5.62 µM (active) | inactive | 22.4 µM (active) | 6.34 µM (active) | inactive |  | 
47 | COc1ccccc1-c1nc(-c2ccc(C(=O)O)cc2)no1 | 2.14 µM (active) | inactive | 1.13 µM (active) | inactive |  | inactive | 
48 | Cc1cnc(-c2ccccc2CO)nc1NCC1CCN(c2cccnc2)CC1 | inactive | inactive | inactive | 11.3 µM (active) | inactive |  | 
49 | COc1cccc(C2=Nn3c(nnc3-c3ccccc3C)SC2)c1 | 2.51 µM (active) | inactive | 22.4 µM (active) | 17.8 µM (active) | inactive | 10.1 µM (active) | 
50 | CC(=O)N1CCN(c2ccc(NCc3cccs3)cc2)CC1 | 3.18 µM (active) | inactive | 7.98 µM (active) | 5.65 µM (active) |  | 10.1 µM (active) | 
51 | Cc1ccc(CNc2ncnc3ccc(-c4ccoc4)cc23)o1 | inactive | inactive | inactive | 20.1 µM (active) | inactive |  | 
52 | O=C1N/C(=C\c2ccco2)C(=O)N1Cc1ccccc1 | 0.798 µM (active) | inactive | 11.3 µM (active) | 12.7 µM (active) | inactive | 3.57 µM (active) | 
53 | CN(C)[S+](=O)([O-])c1ccc(-c2cncc(NC(=O)c3cccs3)c2)cc1 | 2 µM (active) | inactive | 0.562 µM (active) | 6.31 µM (active) | inactive | inactive | 
54 | Cc1occc1-c1ccc2ncnc(NCCc3cnc[nH]3)c2c1 | inactive | inactive | 3.57 µM (active) | 28.3 µM (active) | inactive |  | 
55 | NC(=O)C1CCN(c2ncc(-c3ccc4c(c3)OCO4)s2)CC1 | 5.04 µM (active) | inactive | 17.8 µM (active) | inactive |  | 12.7 µM (active) | 
56 | O=C(Nc1cccc2nn(-c3ccc(F)cc3)cc12)c1ccccn1 | inactive | inactive | inactive | inactive | inactive | 28.3 µM (active) | 
57 | CCOC(=O)c1ccc2c(c1)c(C(C)=O)c(C)n2-c1ccc(OC)cc1 | inactive | inactive | inactive | inactive | inactive | inactive | 
58 | Cc1ccc(OCCn2c(CCNC(=O)c3cccc(C(F)(F)F)c3)nc3ccccc32)cc1 | inactive | inactive | inactive | inactive | inactive | inactive | 
59 | O=C(CSc1nc2ccccc2n1CCc1ccccc1)c1ccc(O)c(O)c1 | 12.7 µM (active) | inactive | 11.3 µM (active) | inactive | inactive | 7.98 µM (active) | 
60 | Cc1ccccc1Nc1nc(C#N)nc(NC2CCCC2)n1 | 10.1 µM (active) | inactive |  | 12.7 µM (active) | inactive |  | -21.8% [at 0.0073 µM]
61 | Cc1ccc(S(=O)(=O)Nc2cnccc2C(=O)Nc2nc(-c3ccc4c(c3)CCCC4)cs2)cc1 | 22.5 µM (active) | inactive | inactive | 8.96 µM (active) | inactive | 11.3 µM (active) | 
62 | CN(C)c1cccc(-c2cnc(N3CCC(C(N)=O)CC3)s2)c1 | 8.96 µM (active) | inactive | 15.9 µM (active) | inactive |  | 10.1 µM (active) | 
63 | O=S(=O)(NN1CCOCC1)c1ccc(Br)cc1 | 22.5 µM (active) | inactive | inactive | 11.3 µM (active) | inactive | 3.57 µM (active) | 
64 | O=C(NCc1ccccc1)C1CCN(c2nc(-c3ccc(Br)cc3)cs2)CC1 | 7.08 µM (active) | inactive | inactive | inactive | inactive |  | 
